From PubChem BioAssay
MmCpn inh: Inhibitors of TCP-1 ring complex (TRiC) of Methanococcus maripaludis (MmCpn): qHTS | Chaperonin Mm-Cpn (Methanococcus maripaludis) | purified Mm-Cpn ATPase, ADP Transcreener TR-FRET | Potency, µM (highest dose often 76.9 µM), usual class: inhibitors | actives 0.031% (n = 330,000) | AID 504842, 2011; note: nearly all actives have a fitted effect of over 80% in size
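Compound-treated chaperonin, 25 nM final, turns over 10 uM ATP at 37°C for 30 min following a 10 min preincubation; ADP generated competes with ADP-d2 for Eu-cryptate antibody, lowering FRET.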
TDP43 rescue: qHTS of TDP-43 Inhibitors. TDP-43 expressing yeast growth rescue, BacTiter-Glo, 24 h. Potency, µM (series often up to 46.1 µM), most hits filed as activators. actives 1.8% (n = 410,000). AID 652104, 2013; note: nearly all actives have a fitted effect of over 50% in size
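Yeast expressing TDP-43 (pregrown in raffinose, seeded at OD600=0.02 in galactose medium) exposed to compounds 24 hr at 30 deg C. Growth read by BacTiter-Glo luminescence; rescue of toxicity appears as increased signal.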
aSyn yeast inh: qHTS of alpha-syn Inhibitors; Yeast expressing alpha-synuclein, growth rescue, BacTiter-Glo, 24 h; Potency, µM (titrated, usually from 46.1 µM), usual class: activators; actives 0.14% (n = 370,000); note: nearly all actives have a fitted effect of over 65% in size
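Screening used galactose-induced yeast with toxic alpha-synuclein levels, exposed to compound for 24 hr at 30 deg C. Cell growth, read with BacTiter-Glo luminescence, gave the measured signal.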
ClpP mod: qHTS Assay for Activators of ClpP. Potency, µM (doses to about 57.5 µM). purified B. subtilis ClpP, FRET peptide cleavage, 20 min. actives 1.9% (n = 340,000). AID 651965, 2013; active = well fitted falling curve with a large enough effect; inconclusive = small, poorly fitted or top-dose-only effect; inactive = no such curve, though single readings can be large or run the other way; note: the source files actives as falling curves though it sought activators and does not explain the sign; nearly all actives have a fitted effect of over 65% in size
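FRET quenching reversal measured ClpP activation: 10 microg/mL B. subtilis ClpP at pH 8 with the FRET-FV decapeptide, read at 430 nm after 320 nm excitation. The 20-min minus 0-min signal was scaled between DMSO/no-enzyme wells and ADEP (5.8 microM final).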
FUS suppressor: qHTS for Suppressors of FUS Proteinopathy: Primary screen using FUS-linked yeast assay. actives 0.24% (n = 390,000). Potency, µM (highest dose often 76.6 µM), usual class: activators. S. cerevisiae FUS-expressing, growth rescue, OD600, 24 h; note: nearly all actives have a fitted effect of over 55% in size
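Restored growth of FUS-toxic S. cerevisiae, read as 600 nm absorbance after 24 h at 30C in galactose medium (starting OD 0.005). Controls CP55940 and DMSO.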
Abeta rescue: qHTS for compounds that reverse cellular toxicity of Amyloid beta (A-beta) peptide in yeast: Primary Screen. yeast expressing A-beta42, growth rescue, OD600, 48 h; response scale: 0% DMSO, 100% iron-clioquinol control. Potency, µM (top dose mostly 46.1 µM), usual class: activators. actives 0.063% (n = 410,000). AID 1347071, 2019; note: nearly all actives have a fitted effect of over 55% in size
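Growth rescue measured by 600 nm absorbance after 48 h yeast culture at 30 C with compound. Values normalized between DMSO and an equimolar ferric chloride plus clioquinol control.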
Numbers stand for hits; n = inactive; u = inconclusive; x = not tested or not shown; [ ] = dose if it differs, or a comment. Most compounds without a hit are left out; they make up all but 3.6% or so of the library. Unless noted, calls come from the whole dose curve; as a rule, active = well fitted curve in the direction sought with a large enough effect; inconclusive = small, poorly fitted or top-dose-only effect, or another doubt; inactive = no such curve, though single readings can be large; an effect the other way counts as inactive or inconclusive.

SMILES	MmCpn inh	TDP43 rescue	aSyn yeast inh	ClpP mod	FUS suppressor	Abeta rescue
Cc1ccc(CN2CCCCC(NC(=O)Nc3ccccc3)C2=O)cc1 (centres undefined)	x	x	x	x	n	x
c1ccc2nc3c(nc2c1)[nH]c1ccccc13	n	7.08µM	n	n	n	n
CCOC(=O)/C=C1\SCC(=O)N1CCOc1cccc(Br)c1	n	15.8µM	n	n	n	n
CCN(CC)c1ccc(NS(=O)(=O)c2ccc(-c3cnc(C4CC4)o3)cc2)c(C)c1	x	n	x	n	n	n
COC(=O)c1c(-c2cc(OC)cc(OC)c2)sc2ccc(OC)cc12	35µM	n	n	u	n	n
Fc1ccc(C[n+]2csc3ccccc32)cc1	n	28µM	n	n	x	n
Cc1ccc(C)c(NC(=O)c2nc(-c3ccccc3)n(-c3ccccc3)n2)c1	n	18µM	n	n	u	n
Cc1oc(C(=O)O)cc1COc1cccc2ccccc12	n	32µM	n	n	n	n
COc1ccc2[nH]c(C)cc(=O)c2c1	n	n	n	25.1µM	n	n
O=c1c2ccccc2nc(-c2ccoc2)n1CCc1ccccc1	n	u	n	25µM	n	n
COc1cc(C=O)ccc1OCc1ccccc1Br	n	11.2µM	n	n	x	n
CC(=O)Nc1ccc2c(c1)nc(C)n2-c1ccccc1	n	n	n	n	n	n
CN1CCN(c2ncnc3c2[nH]c2ccc(F)cc23)CC1	n	n	n	28µM	n	n
COc1ccc(NC(=O)Cn2c(=O)n(Cc3ccccc3Cl)c(=O)c3cc(OC)c(OC)cc32)cc1OC	x	n	x	n	n	n
O=C(CSc1ccc2c(c1)OCCO2)NCCc1ccc(Cl)cc1Cl	n	11.2µM	u	n	x	n
O=C(CSc1nc2c([nH]c3ccccc32)c(=O)n1-c1ccccc1)NCc1ccc(F)cc1	x	n	x	n	n	n
Cc1c(Cl)cccc1-c1ccc(CNc2ccc3[nH]c(=O)[nH]c3c2)o1	x	n	x	n	n	n
O=c1[nH]c(NCCCO)nc2c1C1(CCCC1)Cc1ccccc1-2	n	n	n	14µM	n	n
C[C@H](CO)N1C[C@H](C)[C@H](CN(C)S(=O)(=O)c2cccs2)Oc2ccc(NC(=O)Nc3ccc4c(c3)OCO4)cc2CC1=O	n	n	n	n	25.1µM	n
CC1CCN(C(=O)c2ccc3c(Cl)c4c(nc3c2)CCCC4)CC1	n	n	n	n	n	n
COc1ccc2[nH]c(-c3ccccc3)cc2c1	n	12.6µM	n	n	n	n
COc1cc2c(cc1OC)C(COc1ccc(F)cc1)N(C(=O)Cc1ccccc1)CC2 (centres undefined)	x	x	x	n	n	n
O=C(N/N=C/c1cccc(O)c1)NC1CCCCC1	n	n[9.22 µM]	n	x	n	n
COc1cc(OC)c2c(=O)cc(-c3ccccc3)oc2c1	x	35µM	n	n	n	n
N/C(=N\OC(=O)c1ccc(Cl)c(Cl)c1)c1cccnc1	n	6.3µM	n	n	n	n
SMILES	MmCpn inh	TDP43 rescue	aSyn yeast inh	ClpP mod	FUS suppressor	Abeta rescue
COC(=O)c1ccccc1NC(=O)NC1CC1	n	n	n	n	n	n
Clc1cccc(-c2nnc3sc(-c4ccc5c(c4)OCO5)nn23)c1	n	x	x	x	x	x
CN(CC(=O)Nc1cccc(F)c1)C(=O)c1sccc1-c1ccccc1	n	n	n	x	n	n
CCOC(=O)CC(NC(=O)c1cc2c(=O)n3cccc(C)c3nc2s1)c1ccc(OCC)c(OC)c1 (centres undefined)	x	n	x	n	n	n
Cc1ccc2nsnc2c1S(=O)(=O)N1CCN(C(=O)C2CCCO2)CC1 (centres undefined)	n	u	22µM	n	n	n
Cc1ccc(NC(=O)Cn2c(=O)n(-c3ccc(C)cc3)c(=O)c3ccc(C(=O)NCc4ccccc4Cl)cc32)cc1	x	n	n	n	n	n
COc1cc(OC)cc(-n2c(=O)c3ccccc3n(CC(=O)NCCc3ccc(OC)c(OC)c3)c2=O)c1	x	n	x	n	n	n
Cc1ccc(Nc2nc(CSc3nnc(-c4ccccc4)n3C)cs2)cc1	n	18µM	n	n	n	n
O=C1C2=C(C(=O)c3ccccc31)C1O[C@](c3ccsc3)(Cc3ccccc31)O2	n[15.4 µM]	x	x	x	x	x
Cc1ccc(-c2nnc(SCC(=O)Nc3ccc(Oc4ccccc4)cc3)n2-c2ccc(Cl)cc2)cc1	x	x	x	x	n	x
Cc1ccc(C(=O)NCCn2c(C)cc3ccccc32)cc1C	x	u	x	n	n	n
Cc1cc(C)cc(NC(=O)Cc2csc(COc3cccc(C)c3)n2)c1	x	n	x	n	n	n
COc1ccc(C(=O)Nc2ccc3nc(SCc4ccc(C)cc4)sc3c2)cc1	x	n	x	25µM	n	n
COc1ccc(NC(=O)c2cc(-c3cc(F)ccc3OCC3CCCO3)n[nH]2)c(C)c1 (centres undefined)	x	12.6µM	n	n	u	n
CCOC(=O)C1CCCN(S(=O)(=O)c2ccc(C)cc2)C1 (centres undefined)	n	n	n	n	n	n
O=C(NCC(O)c1ccccc1)c1cccc(S(=O)(=O)N2CCOCC2)c1 (centres undefined)	n	n	n	32µM	n	n
COc1ccc(/C=N/NC(=O)c2ccn[nH]2)cc1COc1ccc([N+](=O)[O-])c(C)c1	n	25µM	n	n	n	n
C#CCOC(=O)Nc1cccn(Cc2c(Cl)cccc2Cl)c1=O	n	11µM	n	u	n	n
CC(=O)Oc1ccc2c3c(c(=O)oc2c1)CCCC3	n	u	n	n	n	u
CC(C)OCCCNc1sc(S(=O)(=O)c2ccccc2)nc1S(=O)(=O)c1ccc(Cl)cc1	x	n	x	n	31.6µM	n
CCc1cccc(CC)c1NC(=O)CCS(=O)(=O)c1ccc2c(c1)CCN2C(C)=O	x	n	x	n	n	n
Cc1cc2c(c(=O)o1)C1O[C@](c3ccsc3)(Cc3ccccc31)O2	n[15.4 µM]	x	x	x	x	x
Cc1csc(Nc2ccc(Cl)cc2)n1	n	15.8µM	n	n	n	u
CC1=C(C#N)C(c2cccnc2)C2=C(CCCC2=O)N1 (centres undefined)	n	n	n	8.91µM	n	n
